Results reported in PubChem BioAssay AID1159580 (chemical genetic matrix, 2015).
Values joined by “and” are separate entries in the source; they are usually repeats but may differ in a detail not shown here. Equal values may be shown once. The whole screen tested about 5,500 compounds, of which about 2,000 (36%) were called active. Not shown: some 18% with an inconclusive outcome. Rule as the data show it: active = normalized growth mostly below about 0.91 (no sharp cut-off); inconclusive = no clear call, values can overlap the other calls; inactive = mostly above about 0.92. This is one part of the list.

Experiment: chemical genetic growth profiling, strain panel (AID 1159580);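 also: tested at 20 µM; growth read once vehicle control cultures reached saturation at 30 °C; 1 = growth at the plate median or of vehicle wells; lower values mean less growth of the strain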
Conditions: S. cerevisiae deletion strains, growth OD

Measured: normalized growth

O=C(CCCN1CCC2(CC1)C(=O)NCN2c1ccccc1)c1ccc(F)cc1
inactive: locus YAL021C, strain ccr4, active compounds read low 0.956 | locus YAL026C, strain drs2, active compounds read low 0.981 | locus YAL030W, strain snc1, active compounds read low 0.983 | locus YAL040C, strain CLN3, active compounds read low 0.989 | locus YBL061C, strain skt5, active compounds read low 0.979 | locus YBR009C, strain hhf1, active compounds read low 1.02 | locus YBR021W, strain FUR4, active compounds read low 1 | locus YBR023C, strain chs3, active compounds read low 0.995 | locus YBR171W, strain sec66, active compounds read low 0.965 | locus YBR229C, strain ROT2, active compounds read low 0.964 | locus YBR231C, strain swc5, active compounds read low 1.04 | locus YBR279W, strain paf1, active compounds read low 0.983 | locus YCL016C, strain dcc1, active compounds read low 0.975 | locus YCL029C, strain bik1, active compounds read low 0.995 | locus YCL061C, strain MRC1 (second series), active compounds read low 0.999 | locus YCL061C, strain MRC1, active compounds read low 0.981 | locus YCL069W, strain vba3, active compounds read low 0.98 | locus YCR088W, strain abp1, active compounds read low 0.982 | locus YDL005C, strain med2, active compounds read low 0.961 | locus YDL035C, strain GPR1, active compounds read low 0.992 | locus YDL040C, strain nat1, active compounds read low 0.982 | locus YDL074C, strain BRE1, active compounds read low 0.972 | locus YDL101C, strain DUN1, active compounds read low 0.984 | locus YDL134C, strain PPH21, active compounds read low 1.01 | locus YDL185W, strain tfp1, active compounds read low 0.969 | locus YDL192W, strain arf1, active compounds read low 0.997 | locus YDR001C, strain nth1, active compounds read low 0.979 | locus YDR069C, strain doa4, active compounds read low 0.946 | locus YDR101C, strain arx1, active compounds read low 0.988 | locus YDR137W, strain rgp1, active compounds read low 0.993 | locus YDR150W, strain NUM1, active compounds read low 0.996 | locus YDR159W, strain sac3, active compounds read low 0.998 | locus YDR162C, strain NBP2, active compounds read low 0.999 | locus YDR195W, strain ref2 1.01 | locus YDR297W, strain sur2, active compounds read low 0.981 | locus YDR318W, strain mcm21, active compounds read low 0.993 | locus YDR334W, strain swr1, active compounds read low 0.969 | locus YDR335W, strain msn5, active compounds read low 0.966 | locus YDR363W, strain ESC2, active compounds read low 0.999 | locus YDR388W, active compounds read low 0.996 | locus YDR392W, strain spt3, active compounds read low 0.881 | locus YDR502C, strain sam2, active compounds read low 0.989 | locus YEL003W, strain gim4, active compounds read low 0.991 | locus YEL037C, strain rad23, active compounds read low 0.983 | locus YEL061C, strain CIN8 (second series), active compounds read low 0.992 | locus YEL061C, strain CIN8, active compounds read low 0.988 | locus YER002W, strain NOP16, active compounds read low 0.993 | locus YER015W, strain faa2, active compounds read low 1 | locus YER016W, strain bim1, active compounds read low 0.936 | locus YER110C, active compounds read low 0.99 | locus YER111C, strain swi4, active compounds read low 0.966 | locus YER155C, strain BEM2 (second series), active compounds read low 0.966 | locus YER155C, strain BEM2, active compounds read low 1 | locus YER167W, strain BCK2, active compounds read low 0.995 | locus YFR010W, strain ubp6, active compounds read low 1 | locus YGL078C, strain dbp3, active compounds read low 0.994 | locus YGL086W, strain mad1, active compounds read low 0.988 | locus YGL167C, strain pmr1, active compounds read low 0.922 | locus YGL173C, strain kem1, active compounds read low 0.998 | locus YGL227W, strain vid30, active compounds read low 0.993 | locus YGL240W, strain doc1, active compounds read low 0.991 | locus YGL248W, strain PDE1, active compounds read low 0.975 | locus YGL253W, strain hxk2, active compounds read low 0.993 | locus YGR078C, strain PAC10, active compounds read low 0.967 | locus YGR135W, strain pre9, active compounds read low 0.997 | locus YGR229C, strain SMI1, active compounds read low 0.994 and 0.978 | locus YGR252W, strain gcn5, active compounds read low 0.96 | locus YHR013C, strain ard1, active compounds read low 0.91 | locus YHR027C, strain rpn1, active compounds read low 0.994 | locus YHR030C, strain SLT2, active compounds read low 1 and 0.988 | locus YHR079C, strain IRE1 (second series), active compounds read low 0.989 | locus YHR079C, strain IRE1, active compounds read low 1.01 | locus YHR094C, strain hxt1, active compounds read low 0.998 | locus YHR129C, strain ARP1, active compounds read low 1 | locus YHR142W, strain chs7, active compounds read low 0.964 | locus YHR200W, strain rpn10, active compounds read low 0.987 | locus YIL066C, strain RNR3, active compounds read low 0.972 | locus YIL073C, strain SPO22, active compounds read low 1.07 | locus YIL125W, strain kgd1, active compounds read low 0.984 | locus YIR030C, strain dcg1, active compounds read low 0.994 | locus YJL092W, strain hpr5, active compounds read low 0.974 | locus YJL095W, strain BCK1 (second series), active compounds read low 0.982 | locus YJL095W, strain BCK1, active compounds read low 0.968 and 1.01 | locus YJL115W, strain asf1, active compounds read low 0.966 | locus YJL129C, strain trk1, active compounds read low 0.949 | locus YJL134W, strain LCB3, active compounds read low 1 | locus YJL154C, strain vps35, active compounds read low 0.969 | locus YJL164C, strain tpk1, active compounds read low 0.984 | locus YJL166W, strain qcr8, active compounds read low 0.99 | locus YJL168C, strain set2, active compounds read low 0.986 | locus YJL187C, strain SWE1 (second series), active compounds read low 0.969 | locus YJR043C, strain POL32, active compounds read low 0.997 | locus YJR066W, strain TOR1, active compounds read low 0.938 | locus YJR075W, strain HOC1, active compounds read low 0.985 and 0.996
